# Assay results from ChEMBL document CHEMBL3988442, “University of Dundee, Small-Polar-MMV Screening Library” (2021).
# Out of some 48,000 compounds screened, about 13,000 (27%) showed an effect of 50% or more. Some of the results follow.
# System: Wolbachia pipientis
# Assay: Anti-Wolbachia Cell-Based Screen
# Type: functional
# Set-up: scale not given: in the data most compounds retested in dose-response had high values
# Conditions: 5 µM
row,SMILES,Percent Effect
1,Cc1ccccc1N1CCN(C(=O)c2cnc(N(C)C)nc2C)C(C)C1 (stereo not given),26.11%
2,CCC1CCCCCN1C(=O)c1cc(C#N)c(SC)[nH]c1=O (stereo not given),95.93%
3,CNC(=O)Nc1cnc2cc(Cl)ccc2c1O,96.42%
4,COCCOC(=O)N1CCC(c2nccn2CC2CC2)CC1,0.7863%
5,CN1CC(=O)N(c2ccsc2)CC12CCN(S(C)(=O)=O)C2.O=C(O)C(F)(F)F (stereo not given),-22.3%
6,COC(=O)C(NC(=O)C(C)C)c1cc(F)ccc1F (stereo not given),-7.207%
7,Cc1nc(CN2CCCC2c2c(C)nn(C)c2Cl)no1 (stereo not given),-6.071%
8,CCn1cc(CN2C[C@H]3CC[C@@H]2CN(C(=O)c2ccncc2)C3)cn1,5.818%
9,CCC(C)Oc1cc(C(=O)Nc2nc(C)ns2)ccn1 (stereo not given),-22%
10,OCCN1CCC(CNCc2ccc(Br)cc2)CC1,-27.23%
11,Cc1n[nH]c(C)c1S(=O)(=O)N1CCC(Oc2ccccc2F)CC1,121.8%
12,Cc1cccc(N(CC(=O)N2CCCCC2)Cc2nc(=O)[nH][nH]2)c1,-2.957%
13,O=C(c1nc2c(s1)CCCN2C(=O)C1CC1)N1CCOCC1,0.08995%
14,CN(CC1(CO)CCOCC1)[C@@H]1c2ccccc2C2(CCNCC2)[C@H]1O,1.582%
15,Cl.Cl.c1csc(CN2CCc3c(CNc4nncs4)cncc3C2)c1,13.01%
16,CCc1cc(C(=O)N2CCCC2c2nc(C)c(F)c(O)n2)on1 (stereo not given),-4.896%
17,CN1CCN(S(=O)(=O)c2cccc(S(=O)(=O)C3CCS(=O)(=O)C3)c2)CC1 (stereo not given),83.09%
18,CN1CCN(C(=O)N2CCCC2)Cc2cccnc21,-1.039%
19,Cc1cc(-c2nnc(SCC(=O)O)n2C(C)c2ccccc2)nn1C (stereo not given),4.931%
20,O=S(=O)(CCCN1CCCC(Cn2cncn2)C1)c1ccccc1 (stereo not given),92.49%
21,CNS(=O)(=O)c1csc(C(=O)N(C)Cc2sccc2C)c1,1.133%
22,O=c1c2ccccc2nc2n1CCC2O (stereo not given),1.424%

row,SMILES,Percent Effect
1,Cc1cc(C)c2ncn(CCC(C)O)c(=O)c2c1 (stereo not given),-16.19%
2,CNC(=O)Cc1csc(NC(=O)C2CSCCC(=O)N2)n1 (stereo not given),9.778%
3,CCn1c2c(ccc1=O)CC(N)CC2 (stereo not given),-10.57%
4,Cn1cc(C(C)(O)CNc2ccccn2)cn1 (stereo not given),-0.1049%
5,Cc1ncc2c(n1)CN(c1ncnc3[nH]ccc13)CC2,103%
6,O=C1OCCN1CCNCC1(O)CCCN(CCC2CCCCC2)C1=O (stereo not given),3.585%
7,CSc1ccc(C(=O)N2CC(=O)N(CC(C)(C)C)CC(O)C2)cc1 (stereo not given),76.9%
8,CCCn1ncc2c(C(=O)Nc3cnn(CC)c3C)cc(C3CC3)nc21,3.978%
9,COc1ccc(OC)c(C2CCN(c3ccc4cc[nH]c4n3)C2)c1 (stereo not given),5.101%
10,CSCC(C)(O)CNc1cccc(F)c1C(C)=O (stereo not given),5.644%
11,CN(CC1(C)COC1)C(=O)c1cc(-c2ccnn2C)nc2ccccc12,116.9%
12,CCCc1noc(CN2CCC(C(=O)Nc3cnn(CC)c3)CC2)n1,112.1%
13,O=C(Nc1ccccc1)C1CN(CC2CCOCC2)CC12CCOCC2.O=C(O)C(F)(F)F (stereo not given),-3.242%
14,Cc1cc(CN(C)C(=O)NCc2ccnc(OC3CCCC3)c2)no1,7.98%
15,Cc1nnc2n1CCN(C(=O)CN1C(=O)CCCc3ccccc31)C2,-14.77%
16,CCOCC(=O)N1CC[C@H]2[C@@H]1CCC(=O)N2Cc1csc(C)n1,22.07%
17,Cc1nc(CN2CCC23CCN(Cc2ccco2)CC3)cs1,101.3%
18,CCC(O)CN1CCN(C(=O)c2cccn2Cc2cccs2)CC1 (stereo not given),-10.05%
19,CCc1nsc(N2CCN(CC(=O)NCc3cccnc3)CC2)n1,5.46%
20,CNC(=O)CN1CCC(NC(=O)C(C)Oc2ccccc2C#N)CC1 (stereo not given),0.1216%
21,CCc1nc(C)sc1C(=O)N1CCN(c2ncccc2C)CC1,34.17%
22,CC(C)(C)c1ncc2c(n1)CN(C(=O)c1ccc(-c3nc[nH]n3)cc1)C2,-2.467%

row,SMILES,Percent Effect
1,CN(c1ncnc2c1CCC2)C1CCCN(c2cccnn2)C1 (stereo not given),4.941%
2,COC(C)(C)Cn1ccnc1-c1cccc(C(C)N(C)C)c1 (stereo not given),3.994%
3,Cn1nc(C(=O)N2CCC(Oc3ccc(C#N)cn3)CC2)ccc1=O,4.281%
4,CCn1ccnc1C1CCN(c2ncnc3ccsc23)CC1,-4.66%
5,CC(C)N(C)CCCNC(=O)c1cnn(C(C)(C)C)c1C(F)(F)F,5.452%
6,N#CC1COCCN1C(=O)c1cccc2cc[nH]c12 (stereo not given),105.1%
7,CCCc1nc(CNc2cc(CS(C)(=O)=O)ccc2Cl)no1,-7.067%
8,CCCc1noc(CCC(=O)NC(C)c2nnc3n2CCCCC3)n1 (stereo not given),-7.808%
9,Cl.O[C@@H]1CN(Cc2cccc(F)c2)CC[C@H]1NCc1ccccn1,63.1%
10,COCC1CC2(CCN(C(N)=O)CC2)CN1Cc1csc(C)n1.O=C(O)C(F)(F)F (stereo not given),-7.067%
11,CCCNS(=O)(=O)c1ccc(C(=O)NC(CC)c2cnn(C)c2)cc1 (stereo not given),-2.749%
12,COc1cccc(CNC(=O)CCC2=Nc3ccccc3S(=O)(=O)N2)c1,114.6%
13,O=C(CN1CCCS1(=O)=O)NCCOc1ccc2c(c1)CCC2,-4.434%
14,Cc1c[nH]c(C(=O)N2CCC(c3nnc(CN(C)CCO)n3C)CC2)c1,-9.354%
15,CN(Cc1ccncc1)C1CC2(CCN(c3ncccn3)CC2)C1.O=C(O)C(F)(F)F.O=C(O)C(F)(F)F.O=C(O)C(F)(F)F,-4.65%
16,CC(C)Oc1ncccc1CNC(=O)NC1CCOc2ccccc21 (stereo not given),99.58%
17,CCC(=O)N1CCCC(c2nc(-c3cccnn3)no2)C1 (stereo not given),-10.18%
18,CN(CCc1ccncc1)C1CCCN(Cc2noc(C3CC3)n2)C1 (stereo not given),107.5%
19,N#CCCN(CCC#N)C(=O)COC1CCCCC1,-15.39%
20,COc1cccc(-n2cc(-c3ccnc(N[C@@H](CO)C(C)C)n3)cn2)c1,-10.41%
21,Cc1nc(C)n(CC2CCCCN2CCC(=O)Nc2cc(C)on2)n1 (stereo not given),5.676%
22,CC(C)(C)OC(=O)NC(C)(C(N)=O)c1cccc(Cl)c1 (stereo not given),178.1%

row,SMILES,Percent Effect
1,Cc1nn(C)cc1C1=NS(=O)(=O)N(C)C(C(=O)Nc2ccc(Br)cc2)=C1,160.2%
2,CCOCC1CN(S(=O)(=O)CC)Cc2nn(C)cc21 (stereo not given),-1.442%
3,Cc1nn(C)cc1-c1ccnc(N2CCN(c3cnccn3)CC2)n1,17.52%
4,CC(C)NC(=O)N[C@H]1C[C@@H](c2nc(-c3ccncc3)no2)N(C)C1,-7.5%
5,Cc1cc(=O)[nH]c(SC(C)C(=O)N2CCC(NS(C)(=O)=O)CC2)n1 (stereo not given),-6.463%
6,Cn1nccc1C1CCN(Cc2csc(-c3ncccn3)n2)CC1,5.984%
7,CO[C@@H]1CC[C@H]2[C@H]1OCCN2Cc1ccc(F)c(F)c1.O=C(O)C(F)(F)F,101.8%
8,Fc1ccc(-n2cccn2)c(CN2CCCCC2CCn2ccnc2)c1 (stereo not given),6.266%
9,CC(Cn1ccnc1)NC(=O)NCCc1ccc2c(c1)OCCO2 (stereo not given),0.8239%
10,Cc1c(C(=O)N2CCC2(C)C)nnn1-c1cccc2cnccc12,16.96%
11,O=C(NCc1cccs1)[C@]12COC[C@H]1CN(c1ncccn1)C2.O=C(O)C(F)(F)F,-12.11%
12,Cc1nn(C)c(Cl)c1C1CCCN1C(=O)c1ccc2nncn2c1 (stereo not given),-0.8221%
13,COCCN(C)C[C@@H]1CN(C(=O)c2ccc3c(c2)OCO3)C[C@@H]1CO,100.3%
14,N[C@@H]1CC[C@@H](Nc2nccc(CCC(F)(F)F)n2)C1,-1.257%
15,N#CCCN(Cc1ccco1)C(=O)Cc1ccc(-n2cnnn2)cc1,-12.81%
16,CCN(CC)C(=O)[C@@H]1C[C@@H](NC(=O)c2cccn2C2CC2)CN1C,0.5236%
17,COCC1(NC(=O)Nc2nc(C)ns2)CCCC1,-4.167%
18,O=S1(=O)CCC(n2cc(CNCC3(c4ccccc4)CC3)cn2)C1 (stereo not given),4.552%
19,O=C(O)C(c1cccc2c1OCC2)N1CCC(N2CCCC2)CC1 (stereo not given),-6.638%
20,CC(=O)N1CC2(CCN(Cc3ccc(Cl)cc3)C2)Cc2ccccc21 (stereo not given),116.3%
21,CCOc1ccc(N(C)Cc2nnc(C)o2)cc1,3.578%
22,CCN(C)c1ncnc2c1CCN(C(=O)NCc1cccnc1)CC2.O=C(O)C(F)(F)F,18.48%

row,SMILES,Percent Effect
1,CC(C)CC(=O)N1CCN(Cc2cc(-c3ccncc3)nn2C)CC1,111%
2,COc1ccccc1NCc1cscn1.Cl,-2.575%
3,CCC1(C(=O)O)CCCN(CCOCc2ccccc2)C1 (stereo not given),2.602%
4,CC(=O)N1CCN(C(=O)CN2CCN(c3cccc(C)c3)CC2)CC1,4.87%
5,CC(=O)NC1(C(=O)N(C)Cc2c(C)noc2C)CCCCC1,-7.535%
6,Cc1cc(C)c(C)c(OCCCNC(=O)NC(C)c2nncn2C)c1 (stereo not given),4.914%
7,CN(C)CCn1c2c(ccc1=O)CCN(C(=O)c1cccs1)CC2.O=C(O)C(F)(F)F,111.2%
8,CCc1nc2n(n1)CCCC2Nc1nc(C2CC2)ns1 (stereo not given),8.759%
9,O=C(CCc1ccccn1)NCC(O)c1ccc(Cl)cc1Cl (stereo not given),-3.695%
10,Cc1ncc(C(=O)N2CC[C@@]3(O)CCN(C(=O)N(C)C)C[C@H]3C2)cn1,-6.772%
11,COc1ccccc1OCCN1CCCC(c2cc(C(N)=O)[nH]n2)C1 (stereo not given),-3.836%
12,CC(C)(C)CCCC(=O)NS(=O)(=O)CC1CC1,-9.167%
13,CN(C)C(=O)c1nnn(-c2ccc(Br)cc2)n1,110.9%
14,COc1cc(CNC(=O)CNc2cc(Cl)ccc2OC)ccn1,-1.117%
15,Cc1nc(C)n(CC2CN(c3ncnc4[nH]ccc34)CCO2)n1 (stereo not given),9.938%
16,Cc1nn(C)c(Cl)c1C1CCCN1C(=O)c1ccc(C(N)=O)cn1 (stereo not given),118.3%
17,CN(Cc1ccc(F)cc1)S(=O)(=O)N1CCOCC1,-4.525%
18,CC(C)NC(=O)N1CC(=O)c2sc(Nc3ccc(C#N)cc3)nc2C1,104.4%
19,COCC(=O)N1C[C@@H](C)[C@](O)(C(C)C)C1,101.1%
20,COc1ccc(Br)cc1CCC(=O)N1CCSCC1,-8.265%
21,Cc1cc(C)n2c(CCCNS(=O)(=O)c3ccccc3)nnc2n1,105.2%
22,Cl.O=C(CN1CCC[C@H]1C(=O)O)NCCOc1cccc(Cl)c1,-9.308%
